Structures are written as SMILES. Results filed as inconclusive are left out. Activity calls are given as the source filed them. Calls follow the shape of the dose curve; as a rule, active = well fitted cell-killing curve with a large enough effect; inconclusive = small, poorly fitted or top-dose-only effect, or effect the other way; inactive = no such curve, though single readings can be large or run the other way.

Experiment [1] in a line: Quantitative High-Throughput drug screen in 47 multiple myeloma cell lines against the NCATS MIPE library collection: U266_ATCC cell viability assay (AID 1919864). Also: nearly all actives have a fitted effect of over 35% in size. The procedure, abridged:
(§1)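 Myeloma cells (500/well) treated with MIPE 4.0 compounds for 48 h at 37 °C, 5% CO2. Viability read as ATP via CellTiter-Glo luminescence after 5 min at RT; DMSO-only wells = 100%, media-only = 0% viability.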

Experiment [2] can be described thus: Quantitative High-Throughput drug screen in 47 multiple myeloma cell lines against the NCATS MIPE library collection: XG6_PLB cell viability assay (AID 1919865). Also: nearly all actives have a fitted effect of over 40% in size. The procedure, abridged: as §1
Experiment [3] is described as follows: Quantitative High-Throughput drug screen in 47 multiple myeloma cell lines against the NCATS MIPE library collection: XG1_PLB cell viability assay (AID 1919866). Also: nearly all actives have a fitted effect of over 35% in size. The procedure, abridged:
as §1

Experiment [4] in a line: Quantitative High-Throughput drug screen in 47 multiple myeloma cell lines against the NCATS MIPE library collection: VP6_DJ cell viability assay (AID 1919867). Also: nearly all actives have a fitted effect of over 40% in size. The procedure, abridged: as §1
Experiment [5] can be described thus: Quantitative High-Throughput drug screen in 47 multiple myeloma cell lines against the NCATS MIPE library collection: UTMC2_PLB cell viability assay (AID 1919868). Also: nearly all actives have a fitted effect of over 55% in size. Conditions: CellTiter-Glo ATP luminescence, 48 h; viability (% of DMSO control): at 45.8 µM (top of the series). The method in brief:
as §1

Experiment [6] is described as follows: Quantitative High-Throughput drug screen in 47 multiple myeloma cell lines against the NCATS MIPE library collection: PE2_PLB cell viability assay (AID 1919869). Also: nearly all actives have a fitted effect of over 35% in size. The procedure, abridged: as §1
Experiment [7] can be described thus: Quantitative High-Throughput drug screen in 47 multiple myeloma cell lines against the NCATS MIPE library collection: PCM6_Riken cell viability assay (AID 1919870). Also: nearly all actives have a fitted effect of over 30% in size. The procedure, abridged: as §1
The nature of experiment [8]: Quantitative High-Throughput drug screen in 47 multiple myeloma cell lines against the NCATS MIPE library collection: OPM2_DSMZ cell viability assay (AID 1919872). Also: nearly all actives have a fitted effect of over 30% in size. The method in brief:
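Viability readout: CellTiter-Glo luminescence following 5 min room-temperature incubation with reagent. Prior exposure: 48 h, 37C, humidified 5% CO2, 500 cells per well.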

The nature of experiment [9]: Quantitative High-Throughput drug screen in 47 multiple myeloma cell lines against the NCATS MIPE library collection: KMS11_JCRBsus cell viability assay (AID 1919873). Also: nearly all actives have a fitted effect of over 50% in size. The method in brief:
as §1

Experiment [10] in a line: Quantitative High-Throughput drug screen in 47 multiple myeloma cell lines against the NCATS MIPE library collection: RPMI8226_ATCC cell viability assay (AID 1919871). Also: nearly all actives have a fitted effect of over 30% in size. The method in brief:
as §1
Potency is read from the fitted curve at half-maximal effect.

`COc1cc2c(Nc3ccc(Cl)c(Cl)c3F)ncnc2cc1OCC1C[C@@H]2CN(C)C[C@H]2C1`: the Potency in experiment [1] was 23.5 µM (active); in [2], 1.05 µM (active); in experiment [3], 2.35 µM (active); in [4], 2.64 µM (active); in experiment [5] it was 2.35 µM (active); in experiment [6], 1.87 µM (active). Also, the Potency in [7] was 1.32 µM (active); in [8], 20.9 µM (active); in experiment [9], 5.9 µM (active).

On to `Cn1cnc(=N)c2[nH]cnc21`, for which the Potency is 0.235 µM (active) in [1]; 0.132 µM (active) in experiment [2]; 0.166 µM (active) in experiment [3]; 0.0662 µM (active) in experiment [4]; 0.0935 µM (active) in experiment [5]; 0.332 µM (active) in experiment [6]. Besides, the Potency in [7] is 0.235 µM (active); in experiment [10] it was 0.264 µM (active); in [8], 0.235 µM (active); in experiment [9] it was 0.0935 µM (active).

`O=C(Nc1ccc(Oc2ccnc3[nH]ccc23)c(F)c1)c1cccn(-c2ccc(F)cc2)c1=O`: the Potency result in experiment [1], in [5], in [6] and in experiment [8] was “inactive” throughout. For the same molecule, the Potency is 26.4 µM (active) in experiment [2], 26.4 µM (active) in experiment [3], 20.9 µM (active) in experiment [4] and 23.5 µM (active) in [7].

Regarding `COC[C@H](NC(=O)c1cnc(C)s1)C(=O)N[C@@H](COC)C(=O)N[C@@H](Cc1ccccc1)C(=O)[C@@]1(C)CO1`, the Potency is 0.0743 µM (active) in [1]; 0.059 µM (active) in experiment [2]; 0.0743 µM (active) in [3]; 0.0662 µM (active) in experiment [4]; 1.05 µM (active) in experiment [5]; 0.0833 µM (active) in [6]. Moreover, the Potency in [7] is 0.187 µM (active); in experiment [10], 0.187 µM (active); in experiment [8], 0.235 µM (active); in experiment [9], 0.0187 µM (active).

For the molecule `C=CC(=O)Nc1ccc2ncnc(Nc3ccc(OCc4cccc(F)c4)c(Cl)c3)c2c1`, the Potency was 14.8 µM (active) in experiment [1]; 0.0148 µM (active) in [2]; 0.0662 µM (active) in experiment [3]; 0.264 µM (active) in [4]; 0.743 µM (active) in experiment [5]; 0.59 µM (active) in experiment [6]. In addition, the Potency is 1.66 µM (active) in experiment [7], 9.35 µM (active) in [10], 1.05 µM (active) in experiment [8] and 0.187 µM (active) in experiment [9].

For `Cc1ncc(-c2ccnc(Nc3ccc(S(C)(=O)=O)cc3)n2)n1C(C)C`, the Potency is 3.32 µM (active) in experiment [1]; 1.87 µM (active) in experiment [2]; 1.48 µM (active) in experiment [3]; 1.87 µM (active) in experiment [4]; 3.32 µM (active) in experiment [5]; 2.35 µM (active) in [6]. The Potency in [7] is 0.743 µM (active); in [10] it was 5.9 µM (active); in [8] it was 3.72 µM (active); in [9], 2.09 µM (active).

In the case of `COc1ccc(C[C@@H](C)[C@@H](C)Cc2ccc(OC)c(OC)c2)cc1OC`, the Potency in experiment [1] was 0.935 µM (active); in experiment [2], 0.264 µM (active); in [3] it was 0.187 µM (active); in [4], 0.833 µM (active); in [5] it was 0.209 µM (active); in [6], 0.332 µM (active). For the same molecule, the Potency in experiment [7] was 0.332 µM (active); in experiment [10], 1.18 µM (active); in experiment [8], 0.469 µM (active); in [9], 0.132 µM (active).

Regarding `Nc1nc(N)c2nc(-c3cccc(O)c3)c(-c3cccc(O)c3)nc2n1`, the Potency in [1] was 18.7 µM (active); in experiment [2], 3.32 µM (active); in [3], 4.18 µM (active); in [4], 3.32 µM (active); in [5], 3.72 µM (active); in experiment [6] it was 2.96 µM (active). The Potency in experiment [7] is 2.64 µM (active).

In the case of `COc1cc(C)c(Sc2cnc(NC(=O)c3ccc(CNC(C)C(C)(C)C)cc3)s2)cc1C(=O)N1CCN(C(C)=O)CC1` (configuration not stated), the Potency was 14.8 µM (active) in [1]; 14.8 µM (active) in experiment [2]; 16.6 µM (active) in experiment [3]; 8.33 µM (active) in experiment [4]; 3.32 µM (active) in experiment [5]; 14.8 µM (active) in [6]. Moreover, the Potency in experiment [7] was 18.7 µM (active); in [10] it was 16.6 µM (active); in experiment [8], 20.9 µM (active); in [9], 5.9 µM (active).

In the case of `O=C(O)C=Cc1ccc(Cn2ccnc2)cc1`, the Potency result in experiment [1], in [2], in experiment [3], in experiment [4], in experiment [5] and in experiment [6] was “inactive” each time. Further, the Potency entry in experiment [7], in [10] and in [8] was “inactive” throughout.

Take `Oc1ccc(-c2ccc(-c3cc(Nc4cccc(CNC5CC5)c4)n[nH]3)cc2)c(O)c1`: the Potency in experiment [1] is 5.26 µM (active); in [2] it was 0.418 µM (active); in [3] it was 0.526 µM (active); in experiment [4], 0.743 µM (active); in experiment [5] it was 1.32 µM (active); in experiment [6], 1.32 µM (active). Further, the Potency in experiment [7] is 0.59 µM (active); in experiment [10], 9.35 µM (active); in experiment [8], 4.69 µM (active); in [9], 1.32 µM (active).

Turning to `CCNC(=O)Nc1ccc(-c2nc3c(c(N4CCOC[C@H]4C)n2)CCN(C2COC2)C3)cc1`, the Potency was 6.62 µM (active) in experiment [1]; 0.935 µM (active) in experiment [2]; 0.526 µM (active) in experiment [3]; 1.05 µM (active) in experiment [4]; 1.18 µM (active) in experiment [5]; 1.18 µM (active) in experiment [6]. Further, the Potency in experiment [7] is 1.32 µM (active); in experiment [10], 0.743 µM (active); in experiment [9], 0.296 µM (active).

Turning to `C[C@H](NCc1ccc(OCc2cccc(F)c2)cc1)C(N)=O`, the Potency in experiment [1] is 7.43 µM (active); in experiment [2], 1.66 µM (active); in [3], 3.72 µM (active); in experiment [4], 2.35 µM (active); in experiment [5] it was 1.18 µM (active); in [6] it was 2.09 µM (active). The Potency in [7] is 2.09 µM (active); in experiment [10], 16.6 µM (active); in [8], 11.8 µM (active); in experiment [9], 7.43 µM (active).

For `CCCCCCCCc1ccc(CCC(N)(CO)CO)cc1`, the Potency in [1] was 16.6 µM (active); in [2], 3.32 µM (active); in [3] it was 4.18 µM (active); in [4], 4.69 µM (active); in experiment [5], 9.35 µM (active); in experiment [6], 8.33 µM (active). The Potency in experiment [7] is 3.72 µM (active); in [10], 9.35 µM (active); in experiment [8], 16.6 µM (active); in experiment [9], 7.43 µM (active).

Source of the values: PubChem BioAssay (NCATS).
